An excerpt weighted towards active compounds, which were near 12% of everything screened.
PI5P4K alpha inh: qHTS for Inhibitors of phosphatidylinositol 5-phosphate 4-kinase (PI5P4K) | Phosphatidylinositol 5-phosphate 4-kinase type-2 alpha (Homo sapiens), P48426 | PI5P4Kalpha enzyme, ADP-Glo luminescence, 60 min; hits give low values | max response, % | 330,000 compounds, 1.2% hits | AID 652105, 2013; active means max response of -50% or lower; inconclusive means between -30% and -50%; inactive means -30% or higher; further: value at the top dose of about 77 µM; on the % scale 0 is the no-effect control and ±100 the full control effect
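Controls without substrate or without enzyme flank wells where PI5P4Kalpha converts substrate using 5 microM ATP (final). Incubation lasts 60 minutes at room temperature; ADP formed is read by ADP-Glo luminescence.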
HP1b chromo inh: HTS for Inhibitors of HP1-beta Chromodomain Interactions with Methylated Histone Tails. AlphaScreen HP1-beta / biotin-H3K9me3 peptide binding. Potency, µM (highest dose often 114 µM), for the others: at the top dose activity change, negative = inhibition, usual class: inhibitors. 390,000 compounds, 0.56% hits. AID 540317, 2011; further: potency means the concentration at half of the fitted maximal effect; nearly all actives have a fitted effect of over 70% in size
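AlphaScreen: HP1-beta (50 nM) preformed 30 min with biotin-H3(1-18)K9me3 peptide (50 nM) in PBS pH 7.4, 0.01% Tween-20. Compound added for 30 min at RT, then streptavidin donor/nickel chelate acceptor beads (10 ug/mL) for 30 min.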
PLK1 PBD block: qHTS for Inhibitors of PLK1-PDB (polo-like kinase 1 - polo-box domain): Primary Screen. 360,000 compounds, 2.8% hits. Plk1 PBD binding of FITC phosphopeptide, fluorescence polarization. Potency, µM, without a hit: max response, negative = inhibition, actives largely listed as inhibitors; further: potency means the concentration at half of the fitted maximal effect; series mostly up to about 57 µM; on the % scale 0 is the no-effect control and ±100 the full control effect; nearly all actives have a fitted effect of over 65% in size
BAZ2B block: qHTS Assay for Inhibitors of BAZ2B; Bromodomain adjacent to zinc finger domain protein 2B (Homo sapiens), Q9UIF8; AlphaScreen BAZ2B-H3K14Ac peptide displacement; Potency, µM (top dose mostly 114 µM), inactives show at the highest dose activity change, negative = inhibition, actives largely listed as inhibitors; 360,000 compounds, 4.4% hits; further: potency means the concentration at half of the fitted maximal effect; on the % scale 0 is the no-effect control and ±100 the full control effect; nearly all actives have a fitted effect of over 60% in size
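Inhibition is scored as reduced AlphaScreen emission. The BAZ2B/b-H3(5-23)K14Ac complex (50 nM each) in PBS pH 7.4, 0.01% Tween-20 meets compound (up to 110 uM) for 30 min at RT before bead addition.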
JMJD2A Tudor inh: qHTS Assay for Inhibitors of JMJD2A-Tudor Domain. Lysine-specific demethylase 4A (Homo sapiens), O75164. AlphaScreen JMJD2A-Tudor / H3K4me3 peptide binding. Potency, µM (series often up to 114 µM), for inactives: at the top dose activity change, negative = inhibition, usual class: inhibitors. 390,000 compounds, 4.4% hits; further: potency means the concentration at half of the fitted maximal effect; on the % scale 0 is the no-effect control and ±100 the full control effect; nearly all actives have a fitted effect of over 50% in size
Target sequence (O75164 whole entry, looked up, the tested form may be a part): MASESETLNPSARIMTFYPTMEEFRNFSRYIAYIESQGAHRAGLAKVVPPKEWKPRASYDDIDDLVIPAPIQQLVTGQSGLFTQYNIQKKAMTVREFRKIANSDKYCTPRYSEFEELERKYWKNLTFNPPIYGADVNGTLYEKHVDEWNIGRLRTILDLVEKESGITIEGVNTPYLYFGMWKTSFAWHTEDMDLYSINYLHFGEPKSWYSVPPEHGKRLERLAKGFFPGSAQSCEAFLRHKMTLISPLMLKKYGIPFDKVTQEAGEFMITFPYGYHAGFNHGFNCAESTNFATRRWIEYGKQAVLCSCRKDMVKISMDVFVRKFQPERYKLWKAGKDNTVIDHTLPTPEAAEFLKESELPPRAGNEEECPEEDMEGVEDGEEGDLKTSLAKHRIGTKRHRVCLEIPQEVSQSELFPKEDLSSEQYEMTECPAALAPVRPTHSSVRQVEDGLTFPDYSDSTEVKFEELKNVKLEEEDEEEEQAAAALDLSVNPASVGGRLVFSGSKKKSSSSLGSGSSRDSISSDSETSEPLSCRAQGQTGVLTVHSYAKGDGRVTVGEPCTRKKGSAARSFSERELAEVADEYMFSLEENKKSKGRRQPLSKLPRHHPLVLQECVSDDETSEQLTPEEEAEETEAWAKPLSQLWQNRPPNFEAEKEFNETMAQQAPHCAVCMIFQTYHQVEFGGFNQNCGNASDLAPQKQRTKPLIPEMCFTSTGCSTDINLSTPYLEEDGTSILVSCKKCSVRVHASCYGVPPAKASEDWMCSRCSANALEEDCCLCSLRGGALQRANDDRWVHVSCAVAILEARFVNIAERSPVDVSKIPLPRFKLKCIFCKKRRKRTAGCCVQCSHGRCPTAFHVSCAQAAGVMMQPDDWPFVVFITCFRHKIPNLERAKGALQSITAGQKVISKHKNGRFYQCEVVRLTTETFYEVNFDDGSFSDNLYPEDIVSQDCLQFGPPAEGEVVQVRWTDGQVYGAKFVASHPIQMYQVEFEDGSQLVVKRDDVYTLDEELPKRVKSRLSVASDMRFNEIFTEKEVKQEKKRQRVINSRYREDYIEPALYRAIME
G9a inh: qHTS Assay for Inhibitors of Histone Lysine Methyltransferase G9a; Histone-lysine N-methyltransferase EHMT2 (Homo sapiens), Q96KQ7; G9a H3K9 monomethylation, AlphaScreen, 2 h; Potency, µM (doses to about 102 µM), for the others: at the highest dose activity, negative = inhibition, hits mostly inhibitors; 350,000 compounds, 8.8% hits; AID 504332, 2011; further: potency means the concentration at half of the fitted maximal effect; on the % scale 0 is the no-effect control and ±100 the full control effect; nearly all actives have a fitted effect of over 75% in size
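G9a (20 nM) was preincubated 15 min with compound, then reacted 2 h at room temperature with 500 nM biotin-H3K9 peptide and 20 µM SAM. Monomethyl-H3K9 detected by AlphaScreen using anti-H3K9me1 antibody.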
The depositor's hits bear a star; ? = inconclusive; nt = no result given; [ ] = dose if it differs, or a comment. Unless noted, the call rests on the fitted dose curve; in most records, active means well fitted curve in the direction sought with a large enough effect; inconclusive means small, poorly fitted or top-dose-only effect, or another doubt; inactive means no such curve, though single readings can be large; an effect the other way counts as inactive or inconclusive.

SMILES | PI5P4K alpha inh | HP1b chromo inh | PLK1 PBD block | BAZ2B block | JMJD2A Tudor inh | G9a inh
CC(C)=C1C2C=CC1C1C(=O)N(c3ccc4c(c3)OCO4)C(=O)C21 (centres undefined) | -13 | 55% | -3% | -5% | -14% | 10µM*
O=C(Nc1ccc(Cl)cc1)[C@@H]1[C@@H]2C(=O)N(c3ccc(Cl)cc3)C(=O)[C@@H]2[C@H]2C=CC=NN21 | ? | -26% | 24µM* | -39% | ? | ?
CCC(=O)Nc1ccc(NC(=O)CCc2ccccc2)cn1 | -2 | 27% | 2% | -4% | -4% | -17%
CN(/N=C/C=C/c1ccccc1)c1cc(=O)n(C)c(=O)[nH]1 | 5 | 17% | -7% | -38% | ? | 35%[59 µM]
O=c1[nH]c2cc3c(cc2cc1CN(Cc1cccnc1)C(=S)NCc1ccco1)OCO3 | 8 | -3% | -15% | ? | -16% | 10µM*
CSCCC(NC(=O)COc1ccccc1)C(=O)N1CCN(c2ccccc2Cl)CC1 (centres undefined) | 13 | 8% | -6% | -3% | -24% | 15%[0.501 µM]
COc1ccc(-c2csc(N(CCCN(C)C)C(=O)c3ccc(Br)cc3)n2)cc1 | -7 | -14% | 4% | 45µM* | -31% | 9%[0.501 µM]
c1ccc2oc(-c3csc(NCC4CCCO4)n3)cc2c1 (centres undefined) | 4 | ? | -25% | ? | ? | 40µM*
CN1CCN(c2ncc3nc(-c4ccccc4)c(=O)n(Cc4ccc(F)cc4)c3n2)CC1 | nt | nt | nt | nt | nt | 3%[12.7 µM]
O=C(O)C1Nc2c(C(=O)N3CCOCC3)cccc2C2C=CCC12 (centres undefined) | -62* | 40µM* | 12µM* | 20µM* | 11µM* | 8.9µM*
CC(c1n[nH]c(=S)n1-c1ccc(F)cc1)N1CCCCC1 (centres undefined) | 6 | 3% | -16% | -3% | ? | 35µM*
O=C(C1CCCO1)N1CCN(S(=O)(=O)c2ccccc2)CC1 (centres undefined) | nt | 48% | -8% | -4% | -11% | ?
O=C(CSc1nnc(-c2ccncc2)n1-c1ccccc1Cl)Nc1ccc(C(=O)O)cc1 | -65* | 41% | -7% | nt | -6% | ?
Cc1c(NC(=O)CC(=O)Nc2c(C)n(C)n(-c3ccccc3)c2=O)c(=O)n(-c2ccccc2)n1C | nt | 12% | -6% | -6% | -15% | 2%[59 µM]
Cc1cccc(OCc2nnc(SC(C)C(=O)O)n2-c2ccccc2)c1 (centres undefined) | -53* | 48% | -4% | -4% | -9% | 1%[0.501 µM]
COc1ccc(N(Cc2ccccc2)C(=O)c2nc(S(C)(=O)=O)ncc2Cl)cc1 | nt | 40% | nt | -11% | -14% | 11µM*
Cc1ccc2c(Sc3ccc(Cl)cc3)c(C(=O)NCCC(C)C)[nH]c2c1 | nt | 10% | nt | ? | ? | -49%[59 µM]
COC(=O)N/N=C\c1c(C)[nH]n(-c2ccccc2)c1=O | -4 | 14% | -20% | ? | ? | 1.8µM*
Cc1noc(C)c1C(=O)N1CCC2(CC1)CN(c1ccccn1)C2 | nt | nt | nt | nt | nt | 3%[12.7 µM]
O=c1c2ccccc2nc2n1CCC2 | -3 | -57% | 0% | 14µM* | 14µM* | -22%[0.501 µM]
O=C(O)c1ccc(N/N=C/c2cn(Cc3ccc(F)cc3)c3ccccc23)cc1 | ? | -31% | 24µM* | 45µM* | 56µM* | 45µM*
C=CCNC(=O)/C(C#N)=C\c1cc(Cl)c(O)c(OCC)c1 | -59* | 9% | 5% | -15% | -11% | 11µM*
NC(=O)[C@@H]1CCCCNc2c(F)cc([N+](=O)[O-])cc2C(=O)N[C@@H](CC(=O)O)C(=O)N[C@@H](CCC(=O)O)C(=O)N1 | -6 | 32% | -4% | -11% | ? | ?
COc1ccccc1CNc1cc(-c2ccccc2C)ncn1 | nt | nt | nt | nt | nt | 7%[0.501 µM]
CC(=O)N(Cc1ccccn1)Cc1ccco1 | -4 | 23% | 4% | 0% | 30% | nt
SMILES | PI5P4K alpha inh | HP1b chromo inh | PLK1 PBD block | BAZ2B block | JMJD2A Tudor inh | G9a inh
Nc1nc2c(nc(Br)n2C2OC3COP(=O)(O)O[C@@H]3C2O)c(=O)[nH]1 (some centres undefined) | nt | nt | nt | nt | nt | -11%[59 µM]
Cc1ccc(S(=O)(=O)N2CCCc3cc(NC(=O)c4ccc(C(F)(F)F)cc4)ccc32)cc1 | nt | 22% | nt | -10% | -13% | 12%[59 µM]
Cc1cc(C)c2cc3c(N)c(C(=O)N4CCOCC4)sc3nc2c1 | 3 | 23% | ? | -16% | -14%[57.1 µM] | 8.9µM*
COc1cc2ccccc2cc1C(=O)N(CCN(C)C)c1nc2c(OC)ccc(OC)c2s1 | -9 | ? | ? | ? | 40µM* | 45µM*
CCOc1ccc(S(=O)(=O)N2CCC(C(=O)N3CCN(c4ccccc4F)CC3)CC2)cc1C | -5 | 1% | -8% | -12% | -22% | nt
CCN(C(=O)Cn1nc(Cc2ccncc2)c2ccccc2c1=O)c1cccc(C(F)(F)F)c1 | nt | 57% | nt | -8% | -10% | ?
COc1ccc(Cl)cc1NC(=O)CN(C)C(=O)c1cc2ccccc2cc1O | 3 | -9% | -7% | ? | -36% | 50µM*
C/C(=N\N1CCN(Cc2ccccc2)CC1)c1ccco1 | 2 | 60% | -2% | -22% | -6% | -2%
CCn1c(=S)[nH]c2cc(C(=O)O)ccc21 | nt | nt | nt | -12% | nt | 45µM*
CSC1=C(C#N)C(CC(C)C)C2=C(CCCC2=O)N1 (centres undefined) | 0 | 43% | -1% | 8% | -9% | -3%
Cc1cccc(NC(=O)CCNC(=O)c2ccc(Br)cc2)c1 | -1 | -12% | -19% | -1% | -12% | 11%
Cc1cccc(NC(=S)NC2CCCCC2)n1 | -9 | 19% | -15% | -27% | -13% | 0.89µM*
COCCNC(=S)Nc1ccc([N+](=O)[O-])cc1C | 1 | 31% | 1% | -13% | -6% | nt
Cc1sc(N)c(C(=O)c2ccccc2)c1C | -19 | -23% | 3.8µM* | ? | -5%[11.4 µM] | nt
COc1ccc(CCNC(=O)C(=O)NCC(c2ccco2)S(=O)(=O)c2ccc(F)cc2)cc1 (centres undefined) | nt | 23% | nt | 4% | 6% | -5%[59 µM]
Cc1cccc(-c2onc3ccc(C(=O)/C=C/N(C)C)cc23)c1 | -68* | 12% | -10% | ? | -32% | 7%[0.501 µM]
CC(C)OCCCNC(=O)CCCN1C(=O)CCn2nc(-c3cccn3C)cc21 | nt | -1%[57 µM] | nt | -20% | -19% | -10%[59 µM]

High-throughput results as filed in PubChem BioAssay.
